Compound activity deposited in PubChem BioAssay by National Center for Advancing Translational Sciences (NCATS).
IL-1B inflam inh: inhibitors of inflammasome signaling (IL-1 beta secretion). THP-1 LPS/ATP IL-1B secretion, AlphaLISA, 16 h; hits give low values. AID 743279. 360,000 compounds, 4.7% hits. activity change, % at 57.5 µM; in the data active means activity change below about -50%; inconclusive means mostly about -30% to -49%
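Secreted IL-1B measured by AlphaLISA bead assay after 16 h compound exposure of THP-1 cells; compounds (final up to 57.5 uM) added 1 h before LPS (250 ng/mL) and ATP (1.25 mM) stimulation; lower signal means less secretion.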
HT1080 IDH1KD tx: HT-1080 IDH1 knockdown cell toxicity (counter line); HT-1080 IDH1 knockdown viability, ATP luminescence, 48 h; 360,000 compounds, 2% hits; Potency, µM (highest dose often 46.1 µM), inactives show at the highest dose activity, negative = toxicity, usual class: cytotoxic;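 further: potency means the concentration at half of the fitted maximal effect; 0% = DMSO wells and -100% = cell-free medium wells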
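CellTiter-Glo luminescence after 48 h compound exposure at 37 degrees C of IDH1-knockdown HT-1080 cells in 5% FBS RPMI. %Activity scaled between DMSO wells and cell-free media wells, with curves fitted and assigned curve classes.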
HT1080NT lethal: kills 2HG-producing HT-1080-NT fibrosarcoma cells; HT-1080-NT fibrosarcoma viability, CellTiter-Glo ATP luminescence, 48 h; Potency, µM (doses to about 46.1 µM), for the others: top-dose activity, negative = less viability, hits mostly cytotoxic; 360,000 compounds, 1.6% hits; AID 686970;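 further: NT is the 2HG producing partner of a matched IDH1 knockdown line; potency means the concentration at half of the fitted maximal effect; 0% = DMSO-treated cells and -100% = media-only wells without cells; nearly all actives have a fitted effect of over 55% in size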
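Luminescent CellTiter-Glo readout after 48 hours of compound exposure at 37 degrees C defined viability of HT-1080-NT cells. Activity was normalized to DMSO wells and cell-free media wells; concentration-response curves were fitted and assigned curve classes.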
DT40 TDP1 no CPT: qHTS for Inhibitors of human tyrosyl-DNA phosphodiesterase 1 (TDP1): qHTS in cells in absence of CPT. 420,000 compounds, 15% hits. DT40 Tdp1-/- hTDP1 cells, no CPT, ATP luminescence, 48 h. Potency, µM (series often up to 46.2 µM), inactives show at the highest dose activity change, negative = growth inhibition, hits mostly inhibitors. AID 686978, 2013; further: potency means the concentration at half of the fitted maximal effect; nearly all actives have a fitted effect of over 55% in size
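Luminescent ATP content (CellTiter-Glo) served as the growth readout. Knockout chicken DT40 cells expressing human TDP1 were exposed to compounds without camptothecin for a minimum 48 hr at 37 °C.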
DT40 TDP1 CPT: growth inhibition of DT40 Tdp1-/-;hTDP1 cells with camptothecin (screen for TDP1 inhibitors); Potency, µM (top dose mostly 46.2 µM), inactives show top-dose activity change, negative = growth inhibition, hits mostly inhibitors; 420,000 compounds, 12% hits; AID 686979; chicken DT40 Tdp1-/-;hTDP1 cells + 20 nM CPT, ATP luminescence, 48 h; further: potency means the concentration at half of the fitted maximal effect; nearly all actives have a fitted effect of over 55% in size
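Chicken DT40 Tdp1-/- cells complemented with human TDP1, 400 cells/well, exposed to compounds plus 20 nM camptothecin for at least 48 h at 37 C; viability read as ATP content by CellTiter-Glo luminescence.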
* marks the source's active call; other numbers are inactive results; ? = inconclusive; · = no result given; [ ] = another dose, or the depositor's remark. Sampled rows, rich in hits. Any-hit rate of the full collection: about 19%. Unless noted, the call rests on the fitted dose curve; in most records, active means well fitted curve in the direction sought with a large enough effect; inconclusive means small, poorly fitted or top-dose-only effect, or another doubt; inactive means no such curve, though single readings can be large; an effect the other way counts as inactive or inconclusive. Unless noted, on the % scale 0 is the no-effect control and ±100 the full control effect.

SMILES	IL-1B inflam inh	HT1080 IDH1KD tx	HT1080NT lethal	DT40 TDP1 no CPT	DT40 TDP1 CPT
CCOc1ccccc1/C=N/Nc1cc(C)nc2ccc(C)cc12	-21	-1%	2%	-27%	2%
O=C(CSc1nnc(-c2cccc(S(=O)(=O)N3CCOCC3)c2)n1C1CCCCCC1)NCc1ccccc1	-22	-3%	3%	?	22µM*
Cc1cc(C)cc(OCC(=O)N2CCC(c3nc4ccccc4o3)CC2)c1	·	·	·	16µM*	?
CCOc1ccc(S(=O)(=O)NCCC(=O)Nc2nnc(C)s2)cc1	23	9%	4%	-3%	-4%
COC(=O)c1[nH]c2ccc(C)cc2c1NC(=O)CN1CCN(C(=O)c2ccccc2)CC1	28	0%	0%	?	?
Cc1cc(C(=O)OCC(=O)N2CCN(c3ccccc3)CC2)c2ccccc2n1	-3	6%	7%	?	?
COc1ccc(-c2nnc(C)c3nocc23)cc1	2	-5%	0%	?	?
NSc1nc(N)c2nc(-c3ccccc3)c(-c3ccccc3)nc2n1	-51*	-5%	-7%	26µM*	?
CC[C@]12c3[nH]c4ccc(OC)cc4c3CCN1C(=O)C(CC(=O)NCC13CC4CC(CC(C4)C1)C3)C[C@@H]2C(=O)N1CCN(C(=O)c2ccco2)CC1 (stereo partly specified)	-55*	?	-29%	8.2µM*	12µM*
CC1CCCN(S(=O)(=O)c2ccc(S(=O)(=O)NC(C)c3cccs3)cc2)C1 (stereo unspecified)	39	-1%	-17%	?	?
COCCCNCCCCOc1ccc(Br)cc1C	-56*	?	?	23µM*	?
Cc1ccc(NC(=O)c2nn(C34CC5CC(CC(C5)C3)C4)cc2[N+](=O)[O-])cc1	-24	-20%	1%	?	23µM*
COc1ccc(CCNC(=O)CC2SC(=NCc3ccccc3)NC2=O)cc1 (stereo unspecified)	0	-7%	16%	-3%	6%
Cc1cccc(C)c1OCC(O)CN1CCC(CN2C(=O)c3cccc4cccc(c34)C2=O)CC1 (stereo unspecified)	-17	-10%	1%	8.2µM*	12µM*
CC(NC(=O)CCC(=O)Nc1ccccc1O)c1ccccc1 (stereo unspecified)	15	18%	14%	-1%	3%
O=C(NCCN1CCCC1)c1ccc2c(c1)N(Cc1ccccc1)C(=O)c1ccccc1S2(=O)=O	?	-1%	-26%	3%	-19%
C=CCc1c(Cl)nc(C)nc1NCc1ccccc1	-10	?	-29%	?	?
CCCNc1c(NS(=O)(=O)c2ccc3c(c2)CCCC3)c(=O)oc2ccccc12	5	4%	5%	?	4%
CC1CN(C(=O)COC(=O)c2nn(-c3ccccc3)c(=O)c3ccccc23)CC(C)O1 (stereo unspecified)	10	1%	0%	-20%	-11%
CCOc1ccc2oc(=O)cc(CN3CCN(c4cc(C)ccc4C)CC3)c2c1	·	·	·	16µM*	15µM*
COC(=O)c1cc(CSC(=N)N)ccc1OCCC(C)C	-85*	?	?	23µM*	?
OCC(CO)(CO)N=Cc1c(O)ccc2ccccc12	22	?	?	?	?
O=C(N1CCCCC1)C12CC3CC(C1)CC(C(=O)N1CCCCC1)(C3)C2	3	2%[9.24 µM]	10%	23µM*	?
Cc1cc(NC(=O)COC(=O)c2c(Cl)cccc2Cl)no1	-6	-30%	-22%	-13%	-1%
Cc1cc(C)c(S(=O)(=O)Nc2ccc(N(C)C)cc2)c(C)c1-n1cnnn1	-16	-17%	-10%	16µM*	29µM*
SMILES	IL-1B inflam inh	HT1080 IDH1KD tx	HT1080NT lethal	DT40 TDP1 no CPT	DT40 TDP1 CPT
O=C(COCc1cc(-c2cccs2)on1)NCc1ccc(Cl)cc1	·	·	·	-13%	-3%
COC(=O)C(C(C)C)N(Cc1cc(OC)cc(OC)c1)S(=O)(=O)CCl (stereo unspecified)	16	3%	6%	21µM*	16µM*
CCN(CC(=O)NCc1ccc(Cl)cc1)C(=O)/C=C/c1cccs1	-29	-2%	-5%	-6%	6%
Cc1cc(CNC(=O)c2cccc3c2C(=O)c2ccc(-c4ccc(F)cc4OCc4ccccc4)cc2S3(=O)=O)c(C(F)(F)F)o1	17	-14%	-10%	12µM*	?
CC(=O)N1CCN(c2ccc(NC(=O)c3cccc([N+](=O)[O-])c3)cc2)CC1	-10	13%	11%	-27%	-16%
CCc1ccc(/C(C)=N/NC(=O)c2ccccn2)cc1	0	1%	-12%	4%	-3%
COc1ccc(NS(=O)(=O)c2ccc3nc(COc4ccc(C#N)cc4)[nH]c3c2)cc1	?	-12%	-14%	?	-9%
COc1ccc(CCNC(=O)C/C(C)=N/NC(=O)c2ccc([N+](=O)[O-])cc2Cl)cc1OC	6	-14%	2%	-1%	-13%
CN1CCN(c2cc(CNC[C@H]3O[C@@H](n4cnc5c(=O)[nH]c(N)nc54)[C@H](O)[C@@H]3O)ccc2F)CC1	0	10%	11%	14%	-9%
CN(C)CCCN(C(=O)c1cc(-c2cccs2)nc2ccccc12)c1nc2c(F)cccc2s1	-74*	?	?	-11%	?
Cc1nnc(N/N=C/c2c(Cl)cccc2Cl)n1N	-105*	-5%	0%	-16%	-7%
CCN1C(=O)[C@H]2[C@@H](c3ccc(-c4ccccc4)cc3)N3CCCC[C@@]3(C(=O)OC)[C@H]2C1=O	-6	-22%	-21%	18µM*	?
CC(=O)C(Sc1ccc2nnc(-c3ccc(C)cc3)n2n1)C(C)=O	24	-1%	10%	21µM*	12µM*
O=C(Nn1c(SCc2cccc([N+](=O)[O-])c2)nc2ccccc2c1=O)c1ccccc1	-24	-14%	-4%	?	-3%
CC(CNc1ccccc1O)C(=O)O (stereo unspecified)	-1	-44%	-1%	26µM*	?
CCc1nc2c(OCCOc3ccc(F)cc3)cccn2c1N(C)C(=O)c1ccc(C)cc1	-60*	0%	-9%	15µM*	?
CCCCC(=O)NC(c1ccco1)c1cc(Cl)c2cccnc2c1O (stereo unspecified)	92	9.2µM*	?	16µM*	?
CCOc1ccc2nc(NCCNC(=S)NCCCN(C)C)c(C#N)cc2c1	·	?	-24%	26µM*	?
CCc1ccc(NC(=O)c2sc(-n3nc(C)c(Cc4ccc5c(c4)OCO5)c3C)nc2C)cc1	·	·	·	-20%	-3%
